Compound activity from PubChem.
BAZ2B block: inhibitors of human BAZ2B bromodomain. AlphaScreen BAZ2B-H3K14Ac peptide displacement. Potency, µM (doses to about 114 µM), for inactives: top-dose activity change, negative = inhibition, usual class: inhibitors. hit rate 4.4% among 360,000. AID 504333; further: on the % scale 0 is the no-effect control and ±100 the full control effect; nearly all actives have a fitted effect of over 60% in size
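Multi-concentration screen (max 110 uM) measuring displacement of acetylated histone H3 peptide from BAZ2B by AlphaScreen, using 50 nM protein, 50 nM peptide and 10 ug/mL streptavidin donor plus Ni-chelate acceptor beads.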
ALOX12 inh: ALOX12 (human) lipoxygenase inhibition | purified 12hLO, xylenol orange hydroperoxide absorbance | hit rate 1.1% among 580,000 | Potency, µM (doses to about 108 µM), for inactives: at the highest dose activity change, negative = inhibition, most hits filed as inhibitors; further: on the % scale 0 is the no-effect control and ±100 the full control effect
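Purified human 12hLO at 150 nM in 25 mM Hepes, 0.01% Triton X-100, pH 7.0, preincubated 15 min at room temperature with compound. Reaction started with 40 uM arachidonic acid, 30 min at room temperature. Hydroperoxide measured by Fe-xylenol orange, 573/405 nm absorbance ratio.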
G9a block: inhibitors of human histone lysine methyltransferase G9a; G9a H3K9 monomethylation, AlphaScreen, 2 h; hit rate 8.8% among 350,000; Q96KQ7; Potency, µM (titrated, usually from 102 µM), for the others: at the highest dose activity, negative = inhibition, most hits filed as inhibitors; further: on the % scale 0 is the no-effect control and ±100 the full control effect; nearly all actives have a fitted effect of over 75% in size
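AlphaScreen detection with an anti-monomethyl H3K9 antibody quantified product after a 2 h room-temperature reaction containing 500 nM biotinylated H3K9 peptide, 20 µM SAM and 20 nM enzyme, which had been preincubated 15 min with compound.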
PLK1 PBD inh: PLK1 (human) polo-box domain binding inhibition; Plk1 PBD binding of FITC phosphopeptide, fluorescence polarization; hit rate 2.8% among 360,000; Potency, µM, for inactives: max response, negative = inhibition, actives largely listed as inhibitors; further: series mostly up to about 57 µM; on the % scale 0 is the no-effect control and ±100 the full control effect; nearly all actives have a fitted effect of over 65% in size
Target sequence (P53350 whole entry, looked up, the tested form may be a part): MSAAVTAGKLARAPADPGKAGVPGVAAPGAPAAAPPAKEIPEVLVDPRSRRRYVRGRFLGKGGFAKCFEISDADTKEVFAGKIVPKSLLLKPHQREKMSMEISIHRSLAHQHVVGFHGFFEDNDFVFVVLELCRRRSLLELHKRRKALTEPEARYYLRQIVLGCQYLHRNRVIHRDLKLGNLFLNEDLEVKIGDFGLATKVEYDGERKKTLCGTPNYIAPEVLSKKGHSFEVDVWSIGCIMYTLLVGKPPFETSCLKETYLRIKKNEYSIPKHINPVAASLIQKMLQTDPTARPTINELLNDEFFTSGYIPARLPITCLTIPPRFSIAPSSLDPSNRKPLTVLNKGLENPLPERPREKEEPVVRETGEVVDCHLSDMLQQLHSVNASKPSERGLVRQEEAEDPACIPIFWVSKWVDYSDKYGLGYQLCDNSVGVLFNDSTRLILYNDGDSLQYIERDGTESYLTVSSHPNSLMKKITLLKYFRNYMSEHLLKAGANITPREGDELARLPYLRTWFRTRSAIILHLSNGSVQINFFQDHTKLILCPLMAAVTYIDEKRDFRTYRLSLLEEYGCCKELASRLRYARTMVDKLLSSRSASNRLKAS
JMJD2A Tudor inh: inhibitors of human JMJD2A Tudor domain; O75164; AlphaScreen JMJD2A-Tudor / H3K4me3 peptide binding; Potency, µM (top dose mostly 114 µM), for the others: top-dose activity change, negative = inhibition, hits mostly inhibitors; hit rate 4.4% among 390,000; AID 504339; further: on the % scale 0 is the no-effect control and ±100 the full control effect; nearly all actives have a fitted effect of over 50% in size
HP1b chromo inh: blocks HP1-beta chromodomain binding to methylated histone tails | P83916 | AlphaScreen HP1-beta / biotin-H3K9me3 peptide binding | Potency, µM (top dose mostly 114 µM), for the others: top-dose activity change, negative = inhibition, most hits filed as inhibitors | hit rate 0.56% among 390,000; further: nearly all actives have a fitted effect of over 70% in size
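AlphaScreen: HP1-beta (50 nM) preformed 30 min with biotin-H3(1-18)K9me3 peptide (50 nM) in PBS pH 7.4, 0.01% Tween-20. Compound added for 30 min at RT, then streptavidin donor/nickel chelate acceptor beads (10 ug/mL) for 30 min.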
* = called active by the depositor; ! = not confirmed by another sample; [ ] = remark or other dose. Rows were chosen to be rich in hits. Some 9% of all compounds tested hit in one or more screens of this group. The call rests on the fitted dose curve; in most records, active means well fitted curve in the direction sought with a large enough effect; inconclusive means small, poorly fitted or top-dose-only effect, or another doubt; inactive means no such curve, though single readings can be large; an effect the other way counts as inactive or inconclusive. Potency means the concentration at half of the fitted maximal effect.

Screening COc1ccc(Nc2oc(COc3ccc(C)cc3)nc2C#N)cc1 returned BAZ2B block inconclusive, ALOX12 inh -5%, G9a block inconclusive, PLK1 PBD inh -1%, JMJD2A Tudor inh 89µM* and HP1b chromo inh -35%.
For CN(C)C(CNC(=O)c1cc(-c2ccco2)nc2ccccc12)c1ccccc1 (stereo not given) the results were ALOX12 inh 10µM*, PLK1 PBD inh inconclusive, JMJD2A Tudor inh inconclusive and HP1b chromo inh -12%[57 µM].
O=C(CSc1cccc2cccnc12)Nc1cc(C(=O)O)cc(C(=O)O)c1 was read as BAZ2B block -4%, ALOX12 inh 25µM*, PLK1 PBD inh inconclusive, JMJD2A Tudor inh -12% and HP1b chromo inh 39%.
`O=C(O)CCCNc1cc(N2CCC3(CC2)OCCO3)c2noc3c2c1C(=O)c1ccccc1-3` gave BAZ2B block 14µM* and G9a block inconclusive.
For COc1ccc2c(c1)C=C(C(=O)OCc1cccnc1)CO2 the results were BAZ2B block -28%, ALOX12 inh -7%, G9a block -33%, PLK1 PBD inh 27µM*, JMJD2A Tudor inh 35µM* and HP1b chromo inh -1%.
Cc1nnc(N/N=C/c2cccc(OCc3ccc(Cl)c(Cl)c3)c2)n1N was read as BAZ2B block inconclusive, ALOX12 inh 18µM*, G9a block 10µM*, PLK1 PBD inh -10%, JMJD2A Tudor inh inconclusive and HP1b chromo inh -5%.
COc1ccc(N2CCN(C(=O)CCN3C(=O)c4ccccc4S3(=O)=O)CC2)cc1 was read as BAZ2B block 1%, G9a block -40%, PLK1 PBD inh -3%, JMJD2A Tudor inh -15% and HP1b chromo inh 7%.
`Cc1ccccc1Oc1cc(-n2ncc(Cl)c(Cl)c2=O)ncn1` gave BAZ2B block 0%, ALOX12 inh -7%, G9a block 25%[59 µM], PLK1 PBD inh 5.3µM*, JMJD2A Tudor inh -19% and HP1b chromo inh 29%.
Screening CCn1c(SCC(=O)c2ccc(O)c(O)c2)nnc1-c1ccccc1 returned BAZ2B block inconclusive, ALOX12 inh inconclusive, G9a block 14µM*, PLK1 PBD inh -4%, JMJD2A Tudor inh inconclusive and HP1b chromo inh 10%.
Screening NC1=NC(=O)C(CC(=O)Nc2ccc3c(c2)OCO3)S1 (stereo not given) returned BAZ2B block -33%, ALOX12 inh 3%, G9a block 50µM*, PLK1 PBD inh -1%, JMJD2A Tudor inh -13% and HP1b chromo inh 28%.
COCCCNC1CS(=O)(=O)CC1O (stereo not given) was read as BAZ2B block -33%, ALOX12 inh 0%, G9a block 1%[12.7 µM], PLK1 PBD inh -2%, JMJD2A Tudor inh -12% and HP1b chromo inh 31%.
`CCOC(=O)C1CCN(c2c(C(=O)c3ccc(OCC)cc3)cnc3ccc(OC)cc23)CC1` gave BAZ2B block inconclusive, ALOX12 inh inconclusive, G9a block inconclusive, JMJD2A Tudor inh inconclusive and HP1b chromo inh -11%.
COc1ccc(C(=O)NC2CCN(c3cc(-c4ccccc4)[nH]n3)CC2)cc1F was read as ALOX12 inh 36%.
CC(=O)c1c(C)[nH]c(C(=O)Cn2nnc(-c3ccc(C(C)C)cc3)n2)c1C was read as ALOX12 inh 16µM*.
Cc1nnc(N(Cc2ccccc2)C(=O)c2cnccn2)s1 was read as BAZ2B block 11%, ALOX12 inh 0%, G9a block -7%[59 µM], PLK1 PBD inh -8%, JMJD2A Tudor inh 9% and HP1b chromo inh 28%.
`CN(C)C(=O)N1CCN(C(=O)[C@H](CCc2ccccc2)NC(=O)[C@H]2O[C@@H](n3cnc4c(N)ncnc43)[C@H](O)[C@@H]2O)CC1` gave ALOX12 inh 6%.
For COc1cccc(-c2nc3ccc([N+](=O)[O-])cc3o2)c1 the results were BAZ2B block -17%, ALOX12 inh 68%, G9a block 0%, PLK1 PBD inh 4%, JMJD2A Tudor inh -15% and HP1b chromo inh 19%.
`CC(NC(=O)c1ccc(Br)cc1)c1ccccc1` (stereo not given) gave BAZ2B block 6%, ALOX12 inh 10%, G9a block 3%, PLK1 PBD inh -3%, JMJD2A Tudor inh -18% and HP1b chromo inh 12%.
For O=C(Nc1ccnn1C1CCN(C/C=C/c2ccccc2)CC1)C1CCCC1 the results were BAZ2B block inconclusive, ALOX12 inh 0%, PLK1 PBD inh 1%, JMJD2A Tudor inh -14% and HP1b chromo inh 36%.
Cc1ccc(CNS(=O)(=O)c2cc(F)ccc2CN2C(=O)c3cccnc3C2=O)o1 was read as BAZ2B block 50µM*, ALOX12 inh inconclusive, G9a block inconclusive, PLK1 PBD inh -4%, JMJD2A Tudor inh -19% and HP1b chromo inh 50%.
`Cc1ccc2c(c1)cc(C(=O)Nc1ccccc1C)n2C` gave BAZ2B block -1%, ALOX12 inh -22%, G9a block 5%[59 µM], JMJD2A Tudor inh -18% and HP1b chromo inh 15%.
Screening O=C1/C(=C\c2cccnc2)Sc2ccccc21 returned BAZ2B block -30%, ALOX12 inh -16%, G9a block 20%[59 µM], PLK1 PBD inh 24µM*, JMJD2A Tudor inh 79µM* and HP1b chromo inh -8%.
`O=C(Nc1ncccc1O)c1cccc(S(=O)(=O)N2CCN(c3ccc(F)cc3)CC2)c1` gave BAZ2B block -17%, ALOX12 inh 1%, G9a block 79µM*, PLK1 PBD inh -3%, JMJD2A Tudor inh -32% and HP1b chromo inh 7%.
For O=C(Cc1ccc(Cl)cc1Cl)NCC1(N2CCOCC2)CCCCC1 the results were BAZ2B block -26%, ALOX12 inh -4%, G9a block -11%, PLK1 PBD inh 1%, JMJD2A Tudor inh 3% and HP1b chromo inh 40%.
Screening N#Cc1c(SCC(=O)Nc2cccc(F)c2)sc2c(O)cc(=O)[nH]c12 returned BAZ2B block -34%, ALOX12 inh inconclusive, G9a block inconclusive, PLK1 PBD inh inconclusive, JMJD2A Tudor inh -18% and HP1b chromo inh 14%.
N[C@@H](Cc1cnc[nH]1)C(=O)O was read as ALOX12 inh -1% and G9a block 6µM*!.
